Screening data deposited in PubChem by Sanford-Burnham Center for Chemical Genomics.
Most compounds without a hit are left out; they make up all but 31% or so of the library.
CYP2C19 act: human CYP2C19 activators, primary screen, biochemical, luminescence; Cytochrome P450 2C19 (Homo sapiens), P33261; recombinant CYP2C19, luciferin-H EGE luminescence; active compounds read high; 0 = fully inhibited enzyme, 1 = untreated enzyme; activation factor at 5 µM; 96,000 tested, under 10 active;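 active means activation factor of at least 2 at 5 µM in the primary screen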
CYP2C9 inh: blockers of cytochrome P450 2C9 activity – biochemical, luminescence, ADME assay, primary screen; CYP2C9 Supersomes, luciferin-H conversion; P11712; inhibition, % at 5 µM; 96,000 tested, 20% active; AID 777, 2007;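 active means blocking of liver enzyme CYP2C9 beyond about 50% at 5 µM, limit read from the data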
Target sequence (P11712 whole entry, looked up): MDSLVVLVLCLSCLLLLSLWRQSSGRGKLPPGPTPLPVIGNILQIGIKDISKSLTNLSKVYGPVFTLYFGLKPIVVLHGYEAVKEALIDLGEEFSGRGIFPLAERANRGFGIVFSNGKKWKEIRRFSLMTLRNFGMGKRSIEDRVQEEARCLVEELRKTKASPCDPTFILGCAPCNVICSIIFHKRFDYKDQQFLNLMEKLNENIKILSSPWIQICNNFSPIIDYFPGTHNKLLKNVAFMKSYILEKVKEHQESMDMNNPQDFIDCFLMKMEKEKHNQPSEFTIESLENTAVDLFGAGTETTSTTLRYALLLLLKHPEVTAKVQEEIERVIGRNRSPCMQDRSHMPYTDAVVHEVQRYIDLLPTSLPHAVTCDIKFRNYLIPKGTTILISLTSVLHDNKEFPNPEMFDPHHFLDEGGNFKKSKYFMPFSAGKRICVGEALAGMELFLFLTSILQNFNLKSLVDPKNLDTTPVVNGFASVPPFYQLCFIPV
CYP2C9 act: human CYP2C9 activators, primary screen, biochemical, luminescence; AID 1024, 2008; 96,000 tested, 1.4% active; Cytochrome P450 2C9 (Homo sapiens), P11712; recombinant CYP2C9, luciferin-H conversion; active compounds read high; factor 1 = untreated enzyme, 0 = blocked; activation factor at 5 µM;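 active means activation factor of 2 or more for CYP2C9 at a 5 µM dose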
CYP2C19 inhib: blockers of cytochrome P450 2C19 activity – biochemical, luminescence, ADME assay, primary screen. P33261. CYP2C19 Supersomes, luciferin-H EGE luminescence, 30 min. inhibition, % at 5 µM. 96,000 tested, 21% active;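 active means CYP2C19 inhibition above a set limit at 5 µM in the primary screen, cut at about 50% in these data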
A number is an active result; 0 = inactive.

SMILES	CYP2C19 act	CYP2C9 inh	CYP2C9 act	CYP2C19 inhib
Cc1sc(NC(=O)CSc2nnc(C)c(=O)[nH]2)c(C#N)c1C	0	97	0	0
COCC(C)n1c(C)cc(C(=O)CSc2nnc(Nc3ccccc3F)s2)c1C (stereo not drawn)	0	0	0	69.8
CCC1(c2ccc(F)cc2)NC(=O)N(CC(=O)c2ccc[nH]2)C1=O (stereo not drawn)	0	0	0	0
CN1CCC(N(C)C(=O)c2ccccc2Nc2ccc(SC(F)F)cc2)CC1	0	0	0	0
O=C(NCCN1CCOCC1)C1CCC(=O)N1C1CCCCC1 (stereo not drawn)	0	0	0	0
O=C(NC1CCCCCC1)C1c2ccccc2C(=O)N1Cc1cccnc1 (stereo not drawn)	0	0	0	52
O=C(c1sc2ccccc2c1Cl)N1CCN(c2ccc(F)cc2)CC1	0	0	2.3	81.7
CCOC(=O)c1sc(-c2ccc(F)cc2)cc1N	0	83	0	90
COc1ccc(C(CC(=O)Nc2nccs2)n2cccc2)cc1 (stereo not drawn)	0	0	0	0
CCn1c(=O)n(-c2ccc(Cl)cc2)c(=O)c2c3c(sc21)COC(C)(C)C3	0	0	0	0
Cc1ccc(CN2CCSc3ccc(C(=O)N4CCN(c5ncccn5)CC4)cc32)cc1	0	93	0	97
S=C1N(c2ccccc2)C(c2cccc3ccccc23)N2CCCN12 (stereo not drawn)	0	0	0	0
CC(C(=O)NCC1CCCO1)N(C(=O)c1snc(C(N)=O)c1N)c1cccc(F)c1 (stereo not drawn)	0	0	0	0
O=C(Cn1nnc(-c2ccc(Cl)cc2)n1)NCCC1=CCCCC1	0	0	0	52
Cn1c(SCc2nc3ccccc3c(=O)[nH]2)nnc1-c1ccco1	0	0	0	50.6
O=C(NC1CCCCC1)C(c1ccc(F)cc1)N(Cc1ccco1)C(=O)Cn1nnc2ccccc21 (stereo not drawn)	0	0	0	0
Cc1ccc(C)c(C(C)NC(=O)C2C3CCC(O3)C2C(=O)O)c1 (stereo not drawn)	0	0	0	0
c1cc(C(c2nnnn2C2CCCC2)N2CCOCC2)ccn1 (stereo not drawn)	0	0	0	83.4
COc1cccc(NC(=O)CCN2CCC(C(N)=O)CC2)c1	0	0	0	0
COc1ccc(S(=O)(=O)N(C(C)=O)c2ccc3oc(=O)sc3c2)cc1	0	0	0	0
O=C(COC(=O)CCC(=O)Nc1nccs1)NCc1ccco1	0	0	0	0
Cc1nc2cc(NC(=O)COc3ccc(C#N)cc3)ccc2n1-c1ccccc1	0	0	0	0
COCC(=O)Nc1ccccc1C(=O)NC(C)C	0	0	0	0
CCCCCCNS(=O)(=O)c1nc2nc(C)cc(C)n2n1	0	0	0	0
CCc1ccc(/C=N/NC(=O)c2cc(-c3ccccc3OC)nc3ccccc23)s1	0	94	0	66
SMILES	CYP2C19 act	CYP2C9 inh	CYP2C9 act	CYP2C19 inhib
CCOC(=O)c1cc2c(nc1N)CC(C)(CC)OC2 (stereo not drawn)	0	0	0	92
O=C(COc1ccc(-c2nnco2)cc1)N1CCN(S(=O)(=O)c2ccccc2)CC1	0	67.0	0	84.0
CCOC(=O)NC1(C(F)(F)F)C(=O)N(Cc2ccccn2)C2=C1C(=O)CC(C)(C)C2 (stereo not drawn)	0	0	0	0
O=C(Cn1cnc2c(nnn2-c2ccccc2)c1=O)NCC1CCCO1 (stereo not drawn)	0	0	0	0
CCSc1ccccc1C(=O)N1CCCC1	0	0	0	0
CCNC(=O)CN(c1ccc(OC)c(OC)c1)S(=O)(=O)c1ccccc1	0	0	0	0
COC(=O)NCc1ccc2c(c1)OCO2	0	0	0	0
CCC1SC2=NC(C)=C(C(=O)OCCOC)C(/C=C/c3ccccc3OC)N2C1=O (stereo not drawn)	0	91	0	78
CCOC(=O)c1cc(C#N)c(SCC(=O)c2cc(C#N)c(SC)nc2C)nc1C	0	99	0	0
COc1cc2c(cc1OC)C(c1ccc(-c3ccc(Cl)cc3Cl)o1)=NCC2	0	56.3	0	0
CCC(C)NC(=O)COc1ccc(S(=O)(=O)N2CCOCC2)cc1 (stereo not drawn)	0	0	0	0
O=C(Nc1ccc(S(=O)(=O)N2CCc3ccccc3C2)cc1)C1CCCO1 (stereo not drawn)	0	0	0	0
Cn1c(=O)[nH]c(=O)c2c1nc(SCC(O)CO)n2Cc1ccccc1Cl (stereo not drawn)	0	0	0	0
Cc1cc(C)cc(OCC(=O)N2CCCCCC2)c1	0	0	0	53.5
Cc1cccc(CN2CCC(CNC(=O)CCNC(=O)Cn3ccc4ccccc4c3=O)CC2)c1	0	0	0	0
CCOC(=O)CNC(=O)c1ccccc1Br	0	0	0	0
Cc1ccccc1N1CCN(S(=O)(=O)c2ccc3oc(=O)ccc3c2)CC1	0	80.5	0	0
COc1ccc(CNC(=O)c2ccccc2SC)cc1	0	0	0	90
CC(=O)c1ccc(OC(=O)N(c2ccccc2)c2ccccc2)cc1	0	70	0	56
Cn1c(-c2sccc2OCc2ccccc2)n[nH]c1=S	0	0	0	0
c1ccc(-c2ccc(-c3ccccn3)nn2)nc1	0	0	0	55.6
Cc1c(N2C(=O)CS/C2=N\N=C\c2ccc(Br)cc2)c(=O)n(-c2ccccc2)n1C	0	0	0	0
COC(=O)C1=C(N)N(c2ccc(F)cc2)C2=C(C(=O)CCC2)C1c1ccc2c(c1)OCO2 (stereo not drawn)	0	0	0	0
CC(=O)N(Cc1ccc(F)cc1)C1=C(NCc2ccccc2)C(=O)c2ccccc2C1=O	0	76.4	0	72.9
CCOC(=O)NC(=O)CSc1nc(C)cc(C)c1C#N	0	0	0	58
SMILES	CYP2C19 act	CYP2C9 inh	CYP2C9 act	CYP2C19 inhib
COc1ccc(OC)c(C(=O)COC(=O)c2ccccc2O)c1	0	0	0	0
Nc1ccc2c(c1)COc1ccccc1O2	0	0	0	69.4
COCc1cc(C)nc(SCC(=O)Nc2ccc(C)c(C)c2)c1C#N	0	0	0	0
Cc1ccccc1NC(=S)NN1CCN(C)CC1	0	0	0	0
Cc1ccc(CN(c2ccc(C(=O)NCc3cccnc3)cc2)S(C)(=O)=O)cc1	0	94	0	93
CN(C)CCSc1nc(N)c2c3c(sc2n1)CN(C)CC3	0	0	0	0
O=C(Nc1cccc(C(F)(F)F)c1)N1CCN(C(=O)Nc2cccc(C(F)(F)F)c2)CC1	0	0	0	0
COc1ccc(S(=O)(=O)N(C)CC(=O)NC2CCCC2)cc1Cl	0	0	0	55
COc1ccc(C2C(C(=O)NCCN(C)C)c3ccccc3C(=O)N2C)cc1OC (stereo not drawn)	0	0	0	0
Cc1ccc(NC(=S)NNC(=O)c2nn(C)cc2Cl)cc1	0	0	0	0
C=CCOc1ccc(CNc2nn[nH]n2)cc1	0	0	0	0
